From PubChem BioAssay AID1159580 (chemical genetic matrix, 2015)
Hit rate of the full screen: of about 5,500 compounds, about 2,000 (36%) were called active. About 18% were inconclusive and are not listed. Cut-off read from the data, not from the text of the source: active = normalized growth mostly below about 0.91 (no sharp cut-off); inconclusive = no clear call, values can overlap the other calls; inactive = mostly above about 0.92. The list shows a part of the results.

Experiment: chemical genetic growth profiling, strain panel (AID 1159580);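 note: tested at 20 µM; growth read once vehicle control cultures reached saturation at 30 °C; 1 = growth at the plate median or of vehicle wells; lower values mean less growth of the strain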
Settings: growth OD

Measured: normalized growth

C=C1C(=O)OC2CC1C(OC(C)=O)C/C(C)=C/CC/C(C)=C/CC[C@]2(C)O (stereo partly specified)
inactive: S. cerevisiae deletion strains, locus YJR043C, strain POL32, stronger effect = lower value 1.04 | S. cerevisiae deletion strains, locus YJR075W, strain HOC1, stronger effect = lower value 0.999 | S. cerevisiae deletion strains, locus YKL009W, strain mrt4, stronger effect = lower value 0.998 | S. cerevisiae deletion strains, locus YKL068W, stronger effect = lower value 1.01 | S. cerevisiae deletion strains, locus YKL085W, strain MDH1 (second series), stronger effect = lower value 0.99 | S. cerevisiae deletion strains, locus YKL085W, strain MDH1, stronger effect = lower value 0.99 | S. cerevisiae deletion strains, locus YKL160W, strain elf1, stronger effect = lower value 0.982 | S. cerevisiae deletion strains, locus YKR001C, strain vps1, stronger effect = lower value 1.02 | S. cerevisiae deletion strains, locus YKR026C, strain gcn3, stronger effect = lower value 0.997 | S. cerevisiae deletion strains, locus YKR091W, strain srl3, stronger effect = lower value 0.981 | S. cerevisiae deletion strains, locus YLL001W, strain dnm1, stronger effect = lower value 0.973 | S. cerevisiae deletion strains, locus YLL026W, stronger effect = lower value 0.987 | S. cerevisiae deletion strains, locus YLL041C, strain sdh2, stronger effect = lower value 0.993 | S. cerevisiae deletion strains, locus YLR027C, strain aat2, stronger effect = lower value 1.01 | S. cerevisiae deletion strains, locus YLR039C, strain RIC1, stronger effect = lower value 0.894 | S. cerevisiae deletion strains, locus YLR058C, strain SHM2, stronger effect = lower value 1.02 | S. cerevisiae deletion strains, locus YLR102C, strain apc9, stronger effect = lower value 1.02 | S. cerevisiae deletion strains, locus YLR221C, strain rsa3, stronger effect = lower value 1.03 | S. cerevisiae deletion strains, locus YLR258W, strain gsy2, stronger effect = lower value 1 | S. cerevisiae deletion strains, locus YLR262C, strain YPT6 (second series), stronger effect = lower value 0.916 | S. cerevisiae deletion strains, locus YLR262C, strain YPT6, stronger effect = lower value 0.858 | S. cerevisiae deletion strains, locus YLR268W, strain sec22, stronger effect = lower value 1 | S. cerevisiae deletion strains, locus YLR320W, strain mms22, stronger effect = lower value 1.03 | S. cerevisiae deletion strains, locus YLR330W, strain CHS5, stronger effect = lower value 1.03 | S. cerevisiae deletion strains, locus YLR342W, strain FKS1 (second series), stronger effect = lower value 0.993 | S. cerevisiae deletion strains, locus YLR342W, strain FKS1, stronger effect = lower value 0.995 | S. cerevisiae deletion strains, locus YLR357W, strain rsc2, stronger effect = lower value 1.02 | S. cerevisiae deletion strains, locus YLR370C, strain arc18, stronger effect = lower value 0.998 | S. cerevisiae deletion strains, locus YLR371W, strain rom2, stronger effect = lower value 1.02 | S. cerevisiae deletion strains, locus YLR384C, strain iki3, stronger effect = lower value 0.997 | S. cerevisiae deletion strains, locus YLR418C, strain cdc73, stronger effect = lower value 1.06 | S. cerevisiae deletion strains, locus YML016C, strain PPZ1, stronger effect = lower value 1.01 | S. cerevisiae deletion strains, locus YML032C, strain rad52, stronger effect = lower value 1.01 | S. cerevisiae deletion strains, locus YML120C, strain ndi1, stronger effect = lower value 0.99 | S. cerevisiae deletion strains, locus YML124C, strain tub3, stronger effect = lower value 1.01 | S. cerevisiae deletion strains, locus YMR058W, strain fet3, stronger effect = lower value 0.99 | S. cerevisiae deletion strains, locus YMR078C, strain ctf18, stronger effect = lower value 1.01 | S. cerevisiae deletion strains, locus YMR125W, strain sto1, stronger effect = lower value 0.973 | S. cerevisiae deletion strains, locus YMR129W, stronger effect = lower value 0.997 | S. cerevisiae deletion strains, locus YMR205C, strain PFK2, stronger effect = lower value 0.985 | S. cerevisiae deletion strains, locus YMR223W, strain ubp8, stronger effect = lower value 1 | S. cerevisiae deletion strains, locus YMR231W, strain pep5, stronger effect = lower value 0.976 | S. cerevisiae deletion strains, locus YMR263W, strain SAP30, stronger effect = lower value 1.01 | S. cerevisiae deletion strains, locus YMR307W, strain GAS1, stronger effect = lower value 0.977 | S. cerevisiae deletion strains, locus YNL067W, strain RPL9B, stronger effect = lower value 1.01 | S. cerevisiae deletion strains, locus YNL071W, strain lat1, stronger effect = lower value 0.996 | S. cerevisiae deletion strains, locus YNL128W, strain TEP1, stronger effect = lower value 1.03 | S. cerevisiae deletion strains, locus YNL153C, strain GIM3, stronger effect = lower value 1.04 | S. cerevisiae deletion strains, locus YNL209W, strain ssb2, stronger effect = lower value 0.991 | S. cerevisiae deletion strains, locus YNL233W, strain BNI4, stronger effect = lower value 1.02 | S. cerevisiae deletion strains, locus YNL248C, strain rpa49, stronger effect = lower value 0.988 | S. cerevisiae deletion strains, locus YNL250W, strain rad50, stronger effect = lower value 1.04 | S. cerevisiae deletion strains, locus YNL271C, strain bni1, stronger effect = lower value 1.02 | S. cerevisiae deletion strains, locus YNL298W, strain CLA4, stronger effect = lower value 1.01 | S. cerevisiae deletion strains, locus YNL307C, strain MCK1, stronger effect = lower value 1.03 | S. cerevisiae deletion strains, locus YNL322C, strain KRE1 (second series), stronger effect = lower value 1.01 | S. cerevisiae deletion strains, locus YNL322C, strain KRE1, stronger effect = lower value 1 | S. cerevisiae deletion strains, locus YNR049C, strain mso1, stronger effect = lower value 0.994 | S. cerevisiae deletion strains, locus YNR052C, strain pop2, stronger effect = lower value 1.01 | S. cerevisiae deletion strains, locus YOL012C, strain htz1 0.807 | S. cerevisiae deletion strains, locus YOL147C, strain pex11, stronger effect = lower value 1.03 | S. cerevisiae deletion strains, locus YOR001W, strain rrp6, stronger effect = lower value 1.01 | S. cerevisiae deletion strains, locus YOR061W, strain CKA2, stronger effect = lower value 1.02 | S. cerevisiae deletion strains, locus YOR069W, strain VPS5, stronger effect = lower value 1.01 | S. cerevisiae deletion strains, locus YOR070C, strain gyp1, stronger effect = lower value 0.995 | S. cerevisiae deletion strains, locus YOR080W, strain dia2, stronger effect = lower value 1.01 | S. cerevisiae deletion strains, locus YOR083W, strain WHI5, stronger effect = lower value 0.985 | S. cerevisiae deletion strains, locus YOR106W, strain vam3, stronger effect = lower value 1 | S. cerevisiae deletion strains, locus YOR136W, strain idh2, stronger effect = lower value 1.02 | S. cerevisiae deletion strains, locus YOR144C, strain elg1, stronger effect = lower value 1.02 | S. cerevisiae deletion strains, locus YOR184W, strain ser1, stronger effect = lower value 1.02 | S. cerevisiae deletion strains, locus YOR265W, strain rbl2, stronger effect = lower value 0.996 | S. cerevisiae deletion strains, locus YOR270C, strain vph1, stronger effect = lower value 0.937 | S. cerevisiae deletion strains, locus YOR290C, strain snf2, stronger effect = lower value 0.961 | S. cerevisiae deletion strains, locus YOR316C, strain cot1, stronger effect = lower value 1.01 | S. cerevisiae deletion strains, locus YPL051W, strain arl3, stronger effect = lower value 1.01 | S. cerevisiae deletion strains, locus YPL078C, strain atp4, stronger effect = lower value 0.96 | S. cerevisiae deletion strains, locus YPL106C, strain sse1, stronger effect = lower value 0.991 | S. cerevisiae deletion strains, locus YPL240C, strain hsp82, stronger effect = lower value 1 | S. cerevisiae deletion strains, locus YPL241C, strain CIN2, stronger effect = lower value 1 | S. cerevisiae deletion strains, locus YPR119W, strain clb2, stronger effect = lower value 1.01 | S. cerevisiae deletion strains, locus YPR141C, strain kar3, stronger effect = lower value 1.01 | S. cerevisiae deletion strains, locus YPR163C, strain tif3, stronger effect = lower value 1 | S. cerevisiae deletion strains, locus YPR167C, strain met16, stronger effect = lower value 1.01 | S. cerevisiae deletion strains, strain wtn01, stronger effect = lower value 1.02 | S. cerevisiae strains, strain wild type, stronger effect = lower value 1.01
